# Assay results reported in the supplement of paper PMC11732987, “Enantioselective OTUD7B fragment discovery through chemoproteomics screening and high-throughput optimisation” (Communications Chemistry, 2025).
# A number with no mark means an inactive call.
# Experiments:
# Assay in all cases: log2 ratio of Biotin-Ahx-Ub-VS probe labelling (fragment/DMSO); higher = less target engagement (more negative = stronger competition), active = hit call of the paper (q ≤ 0.05, log2 ratio ≤ -1)
# Conditions in all cases: compound concentration: 200 uM; treatment time: 3 h
# [1] = biological target: T1, OTUD6B (UniProt Q8N6M0)
# T1 sequence (whole entry): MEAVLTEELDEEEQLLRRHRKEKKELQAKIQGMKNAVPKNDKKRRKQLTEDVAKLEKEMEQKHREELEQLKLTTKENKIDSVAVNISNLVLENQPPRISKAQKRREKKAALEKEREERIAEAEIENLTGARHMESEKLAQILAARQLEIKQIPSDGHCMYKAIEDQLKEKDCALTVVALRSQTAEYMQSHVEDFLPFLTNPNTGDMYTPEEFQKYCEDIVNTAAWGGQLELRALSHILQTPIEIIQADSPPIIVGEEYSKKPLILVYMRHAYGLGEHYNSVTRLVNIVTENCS
# How it was run: (§1)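 Each value is an average log2 ratio of fragment to vehicle, tested by unpaired t-test. The underlying Spectronaut label-free quantities were global-median-normalised, and only proteins with ≥2 unique peptides were included. Triplicate HEK293T lysate samples (495 µg) were exposed to fragment at 200 µM or vehicle for 3 h, then to Biotin-Ahx-Ub-VS at 0.5 µM final for 1 h, before NeutrAvidin enrichment of labelled DUBs, LysC and trypsin digestion, and diaPASEF LC-MS/MS.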
# [2] = biological target: T2, OTUD7B (UniProt Q6GQQ9)
# T2 sequence (whole entry): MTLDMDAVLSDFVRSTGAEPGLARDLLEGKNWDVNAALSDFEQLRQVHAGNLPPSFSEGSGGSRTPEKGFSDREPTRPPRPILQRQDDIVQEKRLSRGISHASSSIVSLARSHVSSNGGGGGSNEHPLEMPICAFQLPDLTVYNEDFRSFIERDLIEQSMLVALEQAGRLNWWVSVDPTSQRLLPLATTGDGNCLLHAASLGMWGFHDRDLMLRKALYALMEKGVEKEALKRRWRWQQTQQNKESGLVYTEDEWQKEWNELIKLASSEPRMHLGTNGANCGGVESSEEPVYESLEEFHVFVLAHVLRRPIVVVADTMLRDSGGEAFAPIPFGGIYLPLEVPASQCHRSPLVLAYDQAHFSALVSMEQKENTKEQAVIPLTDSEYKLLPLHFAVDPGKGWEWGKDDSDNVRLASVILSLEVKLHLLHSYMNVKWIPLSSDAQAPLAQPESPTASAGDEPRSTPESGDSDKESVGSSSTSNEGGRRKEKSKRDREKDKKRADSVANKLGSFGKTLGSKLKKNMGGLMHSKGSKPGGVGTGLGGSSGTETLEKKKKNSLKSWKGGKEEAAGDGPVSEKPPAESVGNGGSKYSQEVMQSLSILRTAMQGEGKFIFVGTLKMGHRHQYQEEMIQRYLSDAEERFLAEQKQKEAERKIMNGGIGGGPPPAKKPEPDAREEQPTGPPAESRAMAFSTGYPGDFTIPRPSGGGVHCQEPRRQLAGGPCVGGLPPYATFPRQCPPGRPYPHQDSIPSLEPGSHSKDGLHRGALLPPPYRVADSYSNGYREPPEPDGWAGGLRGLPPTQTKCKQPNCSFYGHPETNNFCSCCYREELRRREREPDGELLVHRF
# How it was run: as §1
# [3] = biological target: PRPF8 (UniProt Q6P2Q9)
# How it was run: as §1
# [4] = biological target: T3, PSMD7 (UniProt P51665)
# T3 sequence (whole entry): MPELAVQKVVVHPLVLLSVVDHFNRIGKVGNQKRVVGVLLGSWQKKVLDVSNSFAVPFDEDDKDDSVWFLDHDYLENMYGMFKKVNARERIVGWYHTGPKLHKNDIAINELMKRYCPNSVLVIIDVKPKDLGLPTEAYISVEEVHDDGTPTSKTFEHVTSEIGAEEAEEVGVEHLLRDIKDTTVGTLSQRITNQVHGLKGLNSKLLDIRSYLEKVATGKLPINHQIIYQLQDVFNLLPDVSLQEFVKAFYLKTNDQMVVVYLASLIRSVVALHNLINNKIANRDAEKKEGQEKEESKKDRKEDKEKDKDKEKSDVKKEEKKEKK
# How it was run: as §1
# [5] = biological target: UCHL1 (UniProt P09936)
# How it was run: as §1
# [6] = biological target: T4, UCHL3 (UniProt P15374)
# T4 sequence (whole entry): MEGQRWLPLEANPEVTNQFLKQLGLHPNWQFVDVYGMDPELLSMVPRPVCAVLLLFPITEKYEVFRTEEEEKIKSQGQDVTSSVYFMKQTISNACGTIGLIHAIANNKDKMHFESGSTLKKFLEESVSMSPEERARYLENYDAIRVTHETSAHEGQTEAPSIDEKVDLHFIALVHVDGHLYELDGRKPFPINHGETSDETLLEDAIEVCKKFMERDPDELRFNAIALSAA
# How it was run: as §1
# [7] = biological target: T5, UCHL5 (UniProt Q9Y5K5)
# T5 sequence (whole entry): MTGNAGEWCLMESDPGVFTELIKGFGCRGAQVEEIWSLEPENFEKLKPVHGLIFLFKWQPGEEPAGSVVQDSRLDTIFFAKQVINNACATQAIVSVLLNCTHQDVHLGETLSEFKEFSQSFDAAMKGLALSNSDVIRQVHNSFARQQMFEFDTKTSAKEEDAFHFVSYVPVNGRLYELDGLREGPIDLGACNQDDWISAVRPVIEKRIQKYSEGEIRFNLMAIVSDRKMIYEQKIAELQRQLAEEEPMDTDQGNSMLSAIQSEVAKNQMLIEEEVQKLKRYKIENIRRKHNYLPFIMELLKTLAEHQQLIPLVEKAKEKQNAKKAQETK
# How it was run: as §1
# [8] = biological target: USP10 (UniProt Q14694)
# How it was run: as §1
# [9] = biological target: T6, USP15 (UniProt Q9Y4E8)
# T6 sequence (whole entry): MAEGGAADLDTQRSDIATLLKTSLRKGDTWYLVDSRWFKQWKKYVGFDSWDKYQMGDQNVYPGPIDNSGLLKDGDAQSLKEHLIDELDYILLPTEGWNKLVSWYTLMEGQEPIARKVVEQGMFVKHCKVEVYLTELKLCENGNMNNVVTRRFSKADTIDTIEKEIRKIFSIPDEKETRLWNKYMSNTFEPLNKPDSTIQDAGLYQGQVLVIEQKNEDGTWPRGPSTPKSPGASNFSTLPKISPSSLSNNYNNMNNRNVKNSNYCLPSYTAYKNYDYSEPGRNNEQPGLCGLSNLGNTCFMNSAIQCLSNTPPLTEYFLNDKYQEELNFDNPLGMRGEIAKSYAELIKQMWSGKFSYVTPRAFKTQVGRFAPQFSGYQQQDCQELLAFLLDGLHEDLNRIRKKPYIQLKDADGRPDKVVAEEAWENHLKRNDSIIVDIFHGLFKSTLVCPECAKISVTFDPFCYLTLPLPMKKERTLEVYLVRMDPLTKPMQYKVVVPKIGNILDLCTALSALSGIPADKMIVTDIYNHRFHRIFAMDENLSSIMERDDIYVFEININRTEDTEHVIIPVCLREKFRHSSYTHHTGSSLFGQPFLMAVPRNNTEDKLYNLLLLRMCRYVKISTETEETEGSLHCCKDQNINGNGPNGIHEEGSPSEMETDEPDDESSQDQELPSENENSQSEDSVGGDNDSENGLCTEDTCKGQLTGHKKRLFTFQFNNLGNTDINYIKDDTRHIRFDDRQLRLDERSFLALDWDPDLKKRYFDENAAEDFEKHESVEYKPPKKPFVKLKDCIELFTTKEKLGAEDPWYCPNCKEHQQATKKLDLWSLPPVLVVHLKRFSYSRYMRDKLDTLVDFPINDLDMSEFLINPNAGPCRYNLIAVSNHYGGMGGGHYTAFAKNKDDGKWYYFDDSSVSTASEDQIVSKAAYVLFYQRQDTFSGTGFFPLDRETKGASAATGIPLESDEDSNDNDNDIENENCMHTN
# How it was run: as §1
# [10] = biological target: USP16 (UniProt Q9Y5T5)
# How it was run: as §1
# Chain of UCHL1 (P09936 whole entry, looked up): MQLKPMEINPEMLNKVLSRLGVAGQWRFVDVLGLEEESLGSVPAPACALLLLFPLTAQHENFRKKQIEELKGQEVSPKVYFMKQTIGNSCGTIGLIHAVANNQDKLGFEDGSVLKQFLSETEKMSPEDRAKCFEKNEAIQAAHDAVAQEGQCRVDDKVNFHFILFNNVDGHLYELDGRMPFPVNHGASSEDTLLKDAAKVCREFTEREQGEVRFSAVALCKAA
# Chain of USP10 (Q14694 whole entry): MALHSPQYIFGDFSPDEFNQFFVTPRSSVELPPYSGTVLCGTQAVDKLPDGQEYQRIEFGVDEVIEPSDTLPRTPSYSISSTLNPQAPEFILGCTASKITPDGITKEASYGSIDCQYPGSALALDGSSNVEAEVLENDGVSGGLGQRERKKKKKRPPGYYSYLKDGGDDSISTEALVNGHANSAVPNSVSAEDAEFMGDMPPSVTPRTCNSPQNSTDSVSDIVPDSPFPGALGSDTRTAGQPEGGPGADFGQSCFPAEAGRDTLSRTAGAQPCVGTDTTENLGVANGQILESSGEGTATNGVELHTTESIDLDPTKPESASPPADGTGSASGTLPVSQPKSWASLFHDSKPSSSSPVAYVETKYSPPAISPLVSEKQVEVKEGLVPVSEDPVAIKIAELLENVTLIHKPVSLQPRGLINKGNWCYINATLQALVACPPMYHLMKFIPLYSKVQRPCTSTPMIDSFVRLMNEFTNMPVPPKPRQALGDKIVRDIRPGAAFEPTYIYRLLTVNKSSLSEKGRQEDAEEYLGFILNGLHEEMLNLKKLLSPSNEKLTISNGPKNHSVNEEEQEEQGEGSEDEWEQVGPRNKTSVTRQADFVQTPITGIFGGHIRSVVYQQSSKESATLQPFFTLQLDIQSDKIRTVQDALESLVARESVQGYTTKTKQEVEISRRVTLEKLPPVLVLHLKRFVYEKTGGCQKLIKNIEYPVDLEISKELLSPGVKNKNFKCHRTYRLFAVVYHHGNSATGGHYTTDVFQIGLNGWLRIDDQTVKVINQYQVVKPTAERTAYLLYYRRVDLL
# Chain of USP16 (Q9Y5T5 whole entry, looked up): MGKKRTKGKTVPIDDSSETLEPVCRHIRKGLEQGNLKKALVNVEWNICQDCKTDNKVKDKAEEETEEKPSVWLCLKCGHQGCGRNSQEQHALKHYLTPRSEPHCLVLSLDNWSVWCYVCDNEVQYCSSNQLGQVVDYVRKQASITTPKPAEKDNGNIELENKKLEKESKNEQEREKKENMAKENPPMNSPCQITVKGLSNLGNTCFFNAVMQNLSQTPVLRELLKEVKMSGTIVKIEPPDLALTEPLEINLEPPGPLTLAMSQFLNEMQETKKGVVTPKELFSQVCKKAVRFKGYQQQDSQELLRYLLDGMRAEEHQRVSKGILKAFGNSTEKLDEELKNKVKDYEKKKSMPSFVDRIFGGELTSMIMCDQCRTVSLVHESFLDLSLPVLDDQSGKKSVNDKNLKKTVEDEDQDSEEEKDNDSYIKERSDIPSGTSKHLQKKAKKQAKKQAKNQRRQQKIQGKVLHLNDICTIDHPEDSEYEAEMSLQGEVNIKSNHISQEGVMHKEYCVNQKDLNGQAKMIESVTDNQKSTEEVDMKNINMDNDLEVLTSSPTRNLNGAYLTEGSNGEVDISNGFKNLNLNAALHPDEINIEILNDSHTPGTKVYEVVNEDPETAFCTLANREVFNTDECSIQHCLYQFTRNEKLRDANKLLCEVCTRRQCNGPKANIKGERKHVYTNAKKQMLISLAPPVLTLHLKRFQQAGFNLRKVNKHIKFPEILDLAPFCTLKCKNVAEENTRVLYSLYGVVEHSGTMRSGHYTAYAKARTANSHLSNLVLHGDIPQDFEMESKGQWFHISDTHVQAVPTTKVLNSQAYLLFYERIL
compound,measurement,setting,value
CN(CCC(O)c1ccc(Br)cc1)C(=O)CCl (stereo not given),log2 ratio of Biotin-Ahx-Ub-VS probe labelling,[1],-0.0417
same,log2 ratio of Biotin-Ahx-Ub-VS probe labelling,[2],-1.37 (active)
same,log2 ratio of Biotin-Ahx-Ub-VS probe labelling,[3],0.169
same,log2 ratio of Biotin-Ahx-Ub-VS probe labelling,[4],-0.221
same,log2 ratio of Biotin-Ahx-Ub-VS probe labelling,[5],-1.61 (active)
same,log2 ratio of Biotin-Ahx-Ub-VS probe labelling,[6],-0.26
same,log2 ratio of Biotin-Ahx-Ub-VS probe labelling,[7],-0.331
same,log2 ratio of Biotin-Ahx-Ub-VS probe labelling,[8],-0.142
same,log2 ratio of Biotin-Ahx-Ub-VS probe labelling,[9],-0.337
same,log2 ratio of Biotin-Ahx-Ub-VS probe labelling,[10],0.00689
